# Compound activity: PubChem BioAssay, National Center for Advancing Translational Sciences (NCATS)
# VP16 counter – inhibits Gal4-VP16 luciferase reporter, ROR gamma counter-screen | Drosophila S2 Gal4-VP16 UAS-luciferase, luminescence, 20 h | Potency, µM (titrated, usually from 53.6 µM), for inactives: at the highest dose activity, negative = inhibition, hits mostly inhibitors | 310,000 tested, 3.5% active;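 further: Gal4-VP16 expression switched on by copper sulfate through the metallothionein promoter; nearly all actives have a fitted effect of over 50% in size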
# KinaseGlo FLuc – blocks Kinase-Glo luciferase, a counter-screen artifact. Kinase-Glo luciferase, ATP luminescence, 8 min. Potency, µM (series often up to 38.3 µM), inactives show at the highest dose activity change, negative = inhibition, actives largely listed as inhibitors. 200,000 tested, 0.28% active. AID 1379; further: nearly all actives have a fitted effect of over 60% in size
#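 Recombinant Kinase-Glo luciferase, 10 uM ATP (linear range), luciferin; imidazole pH 7.2 / KCl / MgCl2 / Tween / BSA buffer; 8 min RT; luminescence.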
# RORg inh – inhibitors of mouse ROR gamma transcriptional activity | P51450 | Drosophila S2 Gal4-RORgamma UAS-luciferase reporter, 20 h | Potency, µM (top dose mostly 53.6 µM), for the others: at the highest dose activity change, negative = inhibition, actives largely listed as inhibitors | 310,000 tested, 5.4% active; further: nearly all actives have a fitted effect of over 60% in size
# Target sequence (P51450 whole entry, looked up, the tested form may be a part): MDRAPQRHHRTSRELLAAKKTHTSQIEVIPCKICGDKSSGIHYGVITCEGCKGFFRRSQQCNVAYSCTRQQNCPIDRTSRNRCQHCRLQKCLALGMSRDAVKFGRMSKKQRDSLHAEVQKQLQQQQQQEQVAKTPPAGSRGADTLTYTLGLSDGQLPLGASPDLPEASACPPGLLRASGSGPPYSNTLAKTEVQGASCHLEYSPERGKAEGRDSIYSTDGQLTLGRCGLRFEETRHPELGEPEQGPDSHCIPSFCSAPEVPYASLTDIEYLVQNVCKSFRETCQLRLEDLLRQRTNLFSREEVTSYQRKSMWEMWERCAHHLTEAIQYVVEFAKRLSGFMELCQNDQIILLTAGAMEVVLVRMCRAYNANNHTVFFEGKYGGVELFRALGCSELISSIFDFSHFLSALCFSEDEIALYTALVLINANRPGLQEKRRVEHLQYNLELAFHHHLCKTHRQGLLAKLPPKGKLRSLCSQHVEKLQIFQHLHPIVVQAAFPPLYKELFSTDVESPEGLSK
#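 Drosophila Schneider cells stably carrying a metallothionein-driven Gal4 DBD–ROR gamma fusion and a UAS-Photinus luciferase reporter were exposed to compound for 1 hr, then induced with copper sulfate (700 uM final) for 20 hr at ambient temperature before luminescence reading.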
# The depositor's hits bear a star; ? = inconclusive; . = no result shown; [ ] = dose if it differs, or a comment. In the library only some 6.2% were active in any assay of this set; here they are far more common. The call rests on the fitted dose curve; in most records, active means well fitted curve in the direction sought with a large enough effect; inconclusive means small, poorly fitted or top-dose-only effect, or another doubt; inactive means no such curve, though single readings can be large; an effect the other way counts as inactive or inconclusive. On the % scale 0 is the no-effect control and ±100 the full control effect; potency means the concentration at half of the fitted maximal effect.
SMILES,VP16 counter,KinaseGlo FLuc,RORg inh
CC(=O)N[C@@H](CSC/C=C(\C)CC/C=C(\C)CCC=C(C)C)C(=O)O,9.7%,1.5%,-28.0%
CC1(C)N=C(c2ccc(Cl)cc2)C(=O)N1,0.8%,0.7%,-1.6%
Cc1ccc(N2C(=O)CC(Sc3ncccn3)C2=O)cc1C (stereo unspecified),?,.,12.6µM*
O=C1/C(=C\c2ccccc2)SC(=S)N1CCC(=O)N1CCCCC1CCO (stereo unspecified),1.5%,.,7.2%
Cc1cc(-c2n[nH]c(=S)n2/N=C/C=C/c2ccco2)n[nH]1,-1.1%,.,-1.6%
CCOC(=O)CN(Cc1sccc1C)C(=O)Nc1ccc(OC)cc1OC,-2.5%,-1.5%,40.2%
CCOC(=O)C1=NN(C(=O)COc2ccccc2)C(O)(c2ccc(Br)cc2)C1 (stereo unspecified),11.2µM*,5.7%,4.47µM*
CCCn1c(=O)c(C(=O)NCCc2ccc(OC)cc2)c(O)c2ccccc21,12.6µM*,.,?
O=[N+]([O-])c1cccc(S(=O)(=O)NCCc2cccs2)c1,5.9%,.,3.5%
NC(=O)C1CCN(C(=O)C(=O)c2cn(CC(=O)N3CCCCCC3)c3ccccc23)CC1,-1.0%,.,-1.6%
CC(C)CCC(CC(C)O)C(=O)NNC(=S)Nc1ccccc1 (stereo unspecified),-7.7%,.,-30.0%
COc1ccccc1OCCn1cc(/C=N/NC(=O)c2ccncc2)c2ccccc21,?,.,6.31µM*
Cc1cc(N/N=C/c2ccc(O)cc2)c2cccc(C)c2n1,17.8µM*,.,?
CCOC(=O)c1c(NC(=O)CSC2=NN3CCCC(=O)N=C3S2)sc2c1CCCCC2,1.1%,-0.2%,?
ON=C1c2cc(OCCN3CCCCC3)ccc2-c2ccc(OCCN3CCCCC3)cc21,-10.9%,.,?
COc1ccc(S(=O)(=O)N2CCCCC2)cc1NC(=S)Nc1cccc(Cl)c1C,?,3.7%,11.2µM*
O=C1Nc2ccc(Br)cc2/C1=C/C1CC=CCC1 (stereo unspecified),?,-3.5%,?
CCCn1c(NCc2cc(OC)ccc2OC)nc2ccccc21,11.2µM*,-2.7%,5.01µM*
Cc1cc(C(=O)N/N=C/c2ccc(-c3cccc([N+](=O)[O-])c3)o2)n[nH]1,-10.3%,.,-18.5%
Brc1cccc(CNc2nc3ccccc3n2CCN2CCCCC2)c1,-19.7%,.,4.47µM*
O=C(CN1CCOCC1)N/N=C/c1c(O)ccc2ccccc12,1.41µM*,.,?
CCCCCCCCCCCCOCCCN,-4.4%,.,16.8%
O=c1[nH]c(-c2ccccn2)nc2sc(-c3ccccc3)cc12,1.41µM*,1.2%,0.316µM*
Cc1ncc(CO)c(/C=N/NC(=S)Nc2ccc(F)cc2)c1O,?,-3.5%,?
O=C(O)COc1ccccc1/C=N/NC(=O)c1ccncc1,2.2%,.,-5.8%
SMILES,VP16 counter,KinaseGlo FLuc,RORg inh
Cc1cc(C)c(S(=O)(=O)NCc2ccncc2)c(C)c1,8.91µM*,-1.8%,?
O=C(N/N=C/c1ccc([N+](=O)[O-])s1)c1ccncc1,4.47µM*,.,4.47µM*
O=C(NCCCN1CCOCC1)c1ccc2c(=O)n(Cc3ccc(Cl)cc3)c(=S)[nH]c2c1,?,.,11.2µM*
COC(=O)c1ccc2c(=O)n(Cc3ccc(C(=O)NCCCN4CCOCC4)cc3)c(=S)[nH]c2c1,-29.8%,.,0.8%
c1coc(-c2nnc3sc(-c4cccs4)nn23)c1,19.3%,-2.7%,-10.7%
Cc1cc(C)cc(NC(=O)c2cc(C)nn2C)c1,0.9%,-6.7%,15.5%
CCOC(=O)C1=C(N)N2C(=O)C(C)SC2=C(C(=O)OCC)C1c1ccccc1 (stereo unspecified),12.6µM*,-2.9%,?
Cc1ccc(C(=O)N2c3ccccc3CC2C)o1 (stereo unspecified),0.5%,11.2µM*,-8.0%
CCOC(=O)Cc1c(C)nc2c(-c3ccc(Cl)cc3)cnn2c1C,21.7%,1.5%,?
C=CCn1c(SC(C)C#N)nc2sc(CC)cc2c1=O (stereo unspecified),-0.5%,1.4%,11.3%
CC(/C=N/NC(=O)CSc1nnc(SCc2ccccc2)s1)=C\c1ccco1,?,-4.6%,8.4%
CN1CCN(NC(=O)CN2C(=O)/C(=C/c3ccccc3F)SC2=S)CC1,5.2%,0.7%,0.224µM*
O=C(CCCC(=O)Nc1ccccc1Br)N/N=C/c1c(F)cccc1Cl,2.7%,.,-29.8%
C/C(=N\Nc1nc2ccccc2[nH]1)c1ccc([N+](=O)[O-])cc1,-13.1%,.,?
COc1ccc(-c2[nH]c(-c3ccc(SC)cc3)nc2SCC(=O)Nc2nccs2)cc1,-2.5%,1.9%,20.9%
Nc1nc(NC2CC2)c2ncn([C@H]3C=C[C@@H](CO)C3)c2n1,-15.8%,.,0.6%[10 µM]
Cc1cccc(OCCOCCSc2ncccn2)c1,18.9%,1.0%,?
CCC1=NN(C(=O)COc2ccccc2)C(O)(c2ccncc2)C1 (stereo unspecified),-18.7%,2.5%,18.7%
CC(C)(C)CC(C)(C)NC(=S)NC1CCN(Cc2ccccc2)CC1,10µM*,3.4%,14.1µM*
O=C(NNC(=O)c1cnccn1)c1ccc(Cl)c(Cl)c1,10µM*,.,6.31µM*
CS(=O)(=O)N1CCCC(C(=O)Nc2c(F)cccc2F)C1 (stereo unspecified),-11.5%,.,-1.6%[1.91 µM]
S=C(NC1CCCC1)N1CCN(C/C=C/c2ccccc2)CC1,?,-0.4%,?
COc1ccc(/C=C/c2nc(N)nc(-c3ccccc3O)n2)cc1,-0.6%,-3.2%,36.3%
C#CCn1c(=NC(=O)c2cccs2)sc2cccc(OCC)c21,-2.8%,0.0%,-24.1%
Cc1ccc(N2C(SCC(=O)O)=NC(=Nc3cccc(C)c3)C23CCCC3)cc1,6.8%,-1.9%,1.7%
SMILES,VP16 counter,KinaseGlo FLuc,RORg inh
N/C(=N\NC(=O)c1sccc1OCc1ccc(Cl)cc1Cl)c1ccccn1,5.62µM*,-1.1%,2.24µM*
CCCCCCc1cc2cc(S(=O)(=O)c3ccc(F)c(Cl)c3)c(=O)oc2cc1O,3.98µM*,0.8%,?
C/C1=C2N=C(/C=C3N=C(/C(C)=C4\[N-]C(C)(C5N=C1C(C)(CCC(=O)NCC(C)OP(=O)([O-])O[C@H]1C(O)C(n6cnc7cc(C)c(C)cc76)O[C@@H]1CO)C5CC(N)=O)C(C)(CC(N)=O)C4CCC(N)=O)C(C)(CC(N)=O)C\3CCC(N)=O)C(C)(C)C/2CCC(N)=O.[CH2-]C1OC(n2cnc3c(N)ncnc32)C(O)C1O.[Co] (stereo partly specified),-18.1%,-21.9%,-12.0%
COc1cc(/C=N/NC(=O)CN2CCCCC2)ccc1OCc1ccc(Br)cc1,-5.8%,-3.4%,33.6%
Cc1nn2c(NCc3ccccn3)cc(C(C)C)nc2c1-c1ccccc1,0.631µM*,.,0.0891µM*
Cc1cccc(NC(=S)NNC(=O)Cc2ccccc2)c1,?,3.0%,11.2µM*
O=C(NC(=S)NC1CCCCC1)c1ccccc1,7.08µM*,.,5.01µM*
Oc1ccc(Cc2nccc3cc(O)c(O)cc23)cc1O,.,-2.9%[7.66 µM],.
O=[N+]([O-])c1ccc(Cl)c(CN2CCN(c3ncccn3)CC2)c1,-3.7%,.,5.7%
COc1cccc(C2=NN(C(=O)c3ccc(C)o3)C(O)(C(F)(F)F)C2)c1 (stereo unspecified),?,1.6%,-79.4%
COc1ccc(C(=O)Nc2ccccc2C(N)=O)cc1,-18.3%,?,-20.2%
